# Test system: Pseudomonas aeruginosa PA14 dppA1-A5 penta mutant + pBBR5.DppA1 (PA14_58350)
# Experiment: respiration area under curve with compound as sole nitrogen source, 24 h (OmniLog AUC (arbitrary units)); higher = more respiration / better utilisation as nitrogen source, active = 2000 or more
# Description: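 Biolog Phenotype MicroArray plates PM6-PM8: each di/tripeptide is the sole nitrogen source. Tetrazolium reduction was read in the OmniLog for 24 h at 37°C and summarised as area under the respiration curve (arbitrary units). Values below 2000 count as no respiration. Strain is the SBP penta mutant complemented with DppA1 on a plasmid under its native promoter. Lys/His/Cys peptides are excluded.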
row,SMILES,respiration area under curve
1,C[C@@H](O)[C@H](N)C(=O)N1CCC[C@H]1C(=O)O (plate: PM7),10700 (active)
2,CSCC[C@H](NC(=O)[C@@H](N)[C@@H](C)O)C(=O)O (plate: PM7),2920 (active)
3,CC[C@H](C)[C@H](N)C(=O)N[C@@H](CCSC)C(=O)O (plate: PM6),289 (inactive)
4,CC[C@H](C)[C@H](NC(=O)[C@@H](N)C(C)C)C(=O)O (plate: PM7),6870 (active)
5,N[C@@H](Cc1ccc(O)cc1)C(=O)N[C@@H](Cc1ccccc1)C(=O)O (plate: PM7),6470 (active)

# Test system: Pseudomonas aeruginosa PA14 dppBCDF deletion mutant
# Experiment: respiration area under curve with compound as sole nitrogen source, 24 h (OmniLog AUC (arbitrary units)); higher = more respiration / better utilisation as nitrogen source, active = 2000 or more; extreme values may be limits of the assay
# Description: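 Biolog Phenotype MicroArray plates PM6-PM8: each di/tripeptide is the sole nitrogen source. Tetrazolium reduction was read in the OmniLog every 15 min for 24 h at 37°C and summarised as area under the respiration curve (arbitrary units). Values below 2000 count as no respiration. Strain is the dipeptide ABC transporter deletion mutant.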
row,SMILES,respiration area under curve
1,NCC(=O)N[C@@H](Cc1ccc(O)cc1)C(=O)O (plate: PM6),216 (inactive)
2,C[C@H](N)C(=O)N[C@@H](C)C(=O)O (plate: PM6),6250 (active)
3,C[C@H](N)C(=O)N1CCC[C@H]1C(=O)O (plate: PM6),717 (inactive)
4,C[C@H](N)C(=O)N[C@@H](CCC(=O)O)C(=O)O (plate: PM6),3750 (active)
5,C[C@@H](O)[C@H](N)C(=O)N1CCC[C@H]1C(=O)O (plate: PM7),0 (inactive)
6,CSCC[C@H](NC(=O)[C@@H](N)[C@@H](C)O)C(=O)O (plate: PM7),204 (inactive)
7,N[C@@H](CCC(=O)O)C(=O)N[C@@H](Cc1ccc(O)cc1)C(=O)O (plate: PM6),44 (inactive)
8,CC[C@H](C)[C@H](N)C(=O)N[C@@H](CCSC)C(=O)O (plate: PM6),0 (inactive)
9,CSCC[C@H](N)C(=O)NCC(=O)O (plate: PM7),33.2 (inactive)
10,NC(=O)CC[C@H](NC(=O)[C@@H](N)CC(=O)O)C(=O)O (plate: PM8),5.25 (inactive)
11,CC(C)[C@H](N)C(=O)N[C@@H](Cc1ccc(O)cc1)C(=O)N[C@H](C(=O)O)C(C)C (plate: PM8),5710 (active)
12,CC(C)C[C@H](NC(=O)CN)C(=O)O (plate: PM6),0 (inactive)
13,CC[C@H](C)[C@H](N)C(=O)N[C@@H](Cc1ccc(O)cc1)C(=O)O (plate: PM6),11 (inactive)
14,CC(C)C[C@H](NC(=O)[C@@H](N)C(C)C)C(=O)O (plate: PM7),3160 (active)
15,CC[C@H](C)[C@H](N)C(=O)N[C@@H](C)C(=O)O (plate: PM6),88.8 (inactive)
16,N[C@@H](Cc1ccc(O)cc1)C(=O)NCC(=O)O (plate: PM7),3760 (active)
17,CSCC[C@H](N)C(=O)N[C@@H](CCC(=O)O)C(=O)O (plate: PM7),0 (inactive)
18,O=C(O)[C@H](Cc1ccc(O)cc1)NC(=O)[C@@H]1CCCN1 (plate: PM7),8430 (active)

row,SMILES,respiration area under curve
1,N[C@@H](Cc1ccccc1)C(=O)N[C@@H](Cc1ccc(O)cc1)C(=O)O (plate: PM8),881 (inactive)
2,CC(C)[C@H](N)C(=O)N[C@@H](CCCN=C(N)N)C(=O)O (plate: PM7),11700 (active)
3,CC(C)[C@H](N)C(=O)N[C@@H](CCC(N)=O)C(=O)O (plate: PM8),1010 (inactive)
4,NC(N)=NCCC[C@H](N)C(=O)N[C@@H](Cc1c[nH]c2ccccc12)C(=O)O (plate: PM6),7640 (active)
5,N[C@@H](Cc1ccccc1)C(=O)N[C@@H](Cc1c[nH]c2ccccc12)C(=O)O (plate: PM7),85 (inactive)
6,CC[C@H](C)[C@H](NC(=O)[C@@H](N)Cc1ccccc1)C(=O)O (plate: PM7),6010 (active)
7,CC(C)[C@H](N)C(=O)NCC(=O)O (plate: PM7),47.8 (inactive)
8,CC(C)CC(N)C(=O)NC(CC(=O)O)C(=O)O (stereo not given) (plate: PM6),735 (inactive)
9,CC[C@H](C)[C@H](NC(=O)[C@@H](N)C(C)C)C(=O)O (plate: PM7),842 (inactive)
10,C[C@H](NC(=O)[C@@H](N)Cc1c[nH]c2ccccc12)C(=O)O (plate: PM7),744 (inactive)
11,CC(C)[C@@H](NC(=O)CN)C(=O)O (plate: PM8),0 (inactive)
12,N[C@@H](Cc1ccc(O)cc1)C(=O)N[C@@H](Cc1ccccc1)C(=O)O (plate: PM7),3450 (active)
13,CSCC[C@H](N)C(=O)N[C@H](C(=O)O)C(C)C (plate: PM7),1430 (inactive)
14,CC(C)C[C@H](N)C(=O)NCC(=O)NCC(=O)O (plate: PM8),5290 (active)
15,C[C@@H](O)[C@H](N)C(=O)N[C@@H](CC(=O)O)C(=O)O (plate: PM8),0 (inactive)
16,C[C@H](N)C(=O)N[C@@H](CC(=O)O)C(=O)O (plate: PM8),2510 (active)
17,CC[C@H](C)[C@H](NC(=O)[C@@H]1CCCN1)C(=O)O (plate: PM8),1 (inactive)

# From the supplement of paper PMC4206461
